From PubChem BioAssay
Shiga toxin inh – inhibitors of Shiga toxin in Vero cells | Vero cells, Shiga toxin protein synthesis inhibition reporter | hit rate 9.2% among 290,000 | inhibition, % at 38.7 µM; in the data active = inhibition mostly above about 28%, no sharp cut-off; inactive = mostly below about 43%
Cycloheximide cs – affects cycloheximide protein synthesis inhibition readout, counter-screen | hit rate 12% among 300,000 | cell reporter, cycloheximide protein synthesis inhibition counterscreen | max response, %; in the data active = max response mostly above about 13%, no sharp cut-off; inactive = mostly below about 14%; also: read at 38.3 µM for the half of the compounds with a filed dose
LASV entry inh – blocks Lassa virus binding to or entry into cells; AID 540256; Lassa virus pseudotype entry inhibition, cell reporter; Potency, µM (highest dose often 37.9 µM), actives largely listed as inhibitors; hit rate 1.2% among 300,000; calls by dose curve; tested in HEK293 cells; also: nearly all actives have a fitted effect of over 50% in size
Pf growth 48h – P. falciparum growth inhibition at 48 hours (one generation) | P. falciparum luciferase growth in erythrocytes, 48 h | Potency, µM (top dose mostly 28.7 µM), hits mostly inhibitors | hit rate 5.9% among 310,000 | AID 504832
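Luminescence readout; reporter = integrated firefly luciferase in P. falciparum. RBC culture at 2% hematocrit, 0.1% parasitemia final, 37 C/5% CO2; decreased signal taken as growth inhibition.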
Pf growth 96h – P. falciparum growth inhibition at 96 hours. P. falciparum luciferase reporter growth, 96 h. Potency, µM (doses to about 28.7 µM), actives largely listed as inhibitors. hit rate 6.9% among 320,000
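Readout is luminescence from an integrated firefly luciferase in P. falciparum. Red cells, 2% hematocrit and 0.05% parasitemia final, were cultured with compound through two parasite generations (96 hours) at 37 C, 5% CO2.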
Marburg entry inh – blocks Marburg virus binding to or entry into cells. Marburg virus pseudotyped entry inhibition, cell reporter. Potency, µM (top dose mostly 37.8 µM), actives largely listed as inhibitors. hit rate 1.8% among 300,000. AID 540276; calls by dose curve; tested in HEK293 cells
Hits are given with their value; . = inactive; ? = inconclusive; / = not tested or not shown; [ ] = dose if it differs, or a comment. The list is not random: actives were taken first. Their share in the collection is about 19%. Unless noted, calls follow the shape of the dose curve; as a rule, active = well fitted inhibition curve with a large enough effect; inconclusive = small, poorly fitted or top-dose-only effect, or another doubt; inactive = no such curve, though single readings can be large or run the other way.

SMILES	Shiga toxin inh	Cycloheximide cs	LASV entry inh	Pf growth 48h	Pf growth 96h	Marburg entry inh
CCOC(=O)CSc1nc2ccc(C)cc2cc1C#N	80	59	?	.	/	?
CCC(C)c1ccc2oc(-c3ccc(NC(=O)Cn4cnc5c(=O)n(C)c(=O)n(C)c54)cc3)nc2c1 (stereo unspecified)	154	58	?	.	?	?
CN1CCN(C(=O)CCn2c(=O)c3cccn3c3cccnc32)CC1	.	.	.	.	13µM	.
CC(=O)N1N=C(c2c(-c3ccccc3)c3cc(C)ccc3[nH]c2=O)CC1c1ccco1 (stereo unspecified)	.	.	?	15µM	5.2µM	?
N/C(=N\OCC(=O)Nc1ccc(F)c(Cl)c1)c1ccccc1	/	/	.	/	/	.
CC(C)CNc1nc(N)c([N+](=O)[O-])c(NCC2CCCO2)n1 (stereo unspecified)	.	.	.	?	12µM	.
N#Cc1ccc(C23CC4(C2)[C@H](CN(CC2CCCCC2)[C@@H]4c2ccccc2)C3c2ccccc2)cc1 (stereo partly specified)	.	.	/	?	12µM	/
O=C(Nc1ccccc1)N1CCC(c2nc(-c3ccc(S(=O)(=O)N4CCOCC4)cc3)no2)CC1	.	.	?	?	8.28µM	?
COC(=O)C1=CN(Cc2ccc(OC)cc2)C=C(C(=O)OC)C1c1ccsc1	.	.	10µM	7.38µM	.	?
O=C(O)c1ccc(COc2ccccc2/C=C2/NC(=O)N(c3cccc(Cl)c3)C2=O)cc1	.	.	.	.	?	?
CCOc1ccc(NC(=O)CN(C)C(=O)c2cn(-c3ccc(F)cc3)nc2-c2cccc(OC)c2)cc1OCC	/	/	?	11.7µM	?	?
CC1=NN(c2ccccc2)C(=O)/C1=C\N(O)c1ccccc1	.	13.4	/	?	.	/
COc1ccc(CCNCc2ccc3c(c2)n(C)c(=O)n3C)cc1	/	/	.	/	/	?
CN(C(=O)CS(=O)(=O)c1cn(CC(=O)N2CCOCC2)c2ccccc12)c1ccccc1	.	.	.	.	.	?
CC(=O)Nc1ccc2nc(-c3cccnc3)[nH]c2c1	.	.	.	.	.	?
CCOc1ccc(NC(=O)CN2CCN(C(=O)c3ccco3)CC2)cc1S(=O)(=O)N1CCCC1	/	/	.	?	15µM	?
COc1ccc(N=NC2C(=O)N(c3ccccc3)N=C2C)cc1 (stereo unspecified)	.	.	/	.	2.6µM	/
Cc1cccc(N2CCN(Cc3nnc(-c4ccccc4C)o3)CC2C)c1 (stereo unspecified)	/	/	.	/	/	.
O=C(Nc1cc2nn(-c3ccccc3)nc2cc1Cl)c1ccco1	47	21	?	.	.	?
Cc1cc(=O)[nH]c(N/N=C/c2cccs2)n1	.	23	.	.	.	?
Cc1ccc(OCCN2CCN(C(=O)CCC(=O)Nc3nnc(C(C)C)s3)CC2)cc1	.	.	?	10µM	2.9µM	?
CCn1nnnc1SCC(=O)N1CCN(Cc2ccc3c(c2)OCCO3)CC1	/	/	.	.	.	.
COc1ccc(Cl)cc1NC(=O)Cn1nnc2sc3c(c2c1=O)CCC(C(C)(C)C)C3 (stereo unspecified)	/	/	.	/	/	.
COc1ccccc1-[n+]1c(C)cc(/C=C2\Sc3ccccc3N2C)cc1C	.	32	/	0.93µM	0.59µM	/
CCCc1nnc(NC(=S)Nc2ccccc2)s1	42	27	.	.	.	.
SMILES	Shiga toxin inh	Cycloheximide cs	LASV entry inh	Pf growth 48h	Pf growth 96h	Marburg entry inh
O=C(CN1CCCCC1)Nc1cc(Cl)ccc1Cl	.	.	.	.	?	.
O=C(Nc1ccccc1)c1ccccc1I	42	31	/	/	/	/
O=C(c1ccccc1)c1ccc(O)cc1O	.	.	/	.	.	/
C=CCn1c(COc2ccccc2OC)nc2ccccc21	.	8.4	/	?	?	/
CN(C)CCn1c(=O)n(Cc2ccco2)c(=O)c2c3c(sc21)CCCCC3	.	.	.	?	7.4µM	?
CCOc1ccccc1NC(=O)CSc1nnc2ccc(-c3ccccn3)nn12	/	/	.	.	.	.
COc1ccc(NC(=O)c2ccc3c(c2)OCO3)cc1Cl	76	66	?	.	.	?
Cc1ccc2[nH]c(C)c(/C=N/Nc3nc4ccccc4s3)c2c1	.	51	.	.	?	?
COc1ccc(-c2noc(C3CCCN(C(=O)c4cccs4)C3)n2)cc1 (stereo unspecified)	.	.	.	.	/	?
Cc1ccc(OCC(=O)Nn2c(C)nc3ccccc3c2=O)c(C(C)C)c1	.	.	.	.	.	.
Cc1ccccc1N=C1NC(=O)/C(=C/c2cccn2-c2cccc(C(=O)O)c2)S1	.	.	.	.	.	.
Cc1cc(Cl)c2ccc3ccccc3c2n1	.	.	.	.	.	.
O=C(C1CCC(CNc2c(N3CCCCC3)c(=O)c2=O)CC1)N1CCc2ccccc2C1 (stereo unspecified)	.	.	/	9.28µM	.	.
Cc1ccc(-c2ccc(/C=C3\SC(N4CCOCC4)=NC3=O)o2)cc1	.	.	?	?	.	?
O=C(Nc1ccccc1C(=O)NCc1ccco1)Nc1cccc2ccccc12	.	.	/	?	.	/
Cc1ccc(-c2cc(-c3cccs3)[nH]n2)c(O)c1	72.1	40.9	.	/	?	.
C/C(=N\NC(=O)c1nnn(-c2nonc2N)c1C)c1ccc(OCc2ccccc2)cc1	57	22	/	.	.	/
Cc1ccc(NC(=O)COC(=O)CNC(=O)c2ccc(C)s2)cc1	.	.	.	.	.	?
CCN(CC)S(=O)(=O)c1cc(NC(=O)Cc2ccsc2)ccc1C	.	.	0.461µM	?	?	.
O=C1CSC(c2cccnc2)N1c1cccc(Cl)c1 (stereo unspecified)	.	.	.	.	.	.
CC1=NN(C(=S)Nc2ccccc2)C(c2ccccc2)C1 (stereo unspecified)	.	.	.	9.3µM	2.6µM	.
COc1ccc2oc(=Nc3ccccc3)c(-c3nc4ccccc4[nH]3)cc2c1	71	59	?	.	.	.
CSCCC(NC(=O)COc1ccccc1)C(=O)NCCOc1ccccc1 (stereo unspecified)	/	/	/	.	.	/
CC(=O)OC(C(=O)Nc1nccs1)c1ccccc1 (stereo unspecified)	.	.	.	.	.	.
Cc1ccc(OCCn2c(C)nc3ccccc32)cc1	/	.	?	?	.	?
SMILES	Shiga toxin inh	Cycloheximide cs	LASV entry inh	Pf growth 48h	Pf growth 96h	Marburg entry inh
CCN(CC)C(=O)c1cc([N+](=O)[O-])cc2c1-c1ccc([N+](=O)[O-])cc1C2=C(C#N)C#N	.	.	.	15µM	?	?
O=C(CSc1n[nH]c(=O)n1C1CC1)c1ccc2c(c1)OCCO2	57	37	/	.	.	/
O=C(O)c1ccc2c(=O)n(-c3ccccc3)c(=S)[nH]c2c1	.	.	.	.	?	.
COc1ccccc1N(CC(=O)N1CCCC1)S(=O)(=O)c1ccc(C)cc1	.	.	.	.	.	.
Cc1sc2nc(SCC(=O)OC(C)C)n(C)c(=O)c2c1C	.	.	.	.	.	.
Cc1cc(C)cc(NC(=O)Nc2ccc(NC(=O)c3ccccc3O)cc2)c1	.	.	?	.	.	?
COc1cc(NC(=O)c2cc(C(C)C)on2)cc(OC)c1OC	.	.	/	/	?	/
Cc1nnc(NC(=O)c2ccc(S(=O)(=O)N3CC(C)CC(C)C3)cc2)o1 (stereo unspecified)	.	.	?	.	.	?
Cc1nc2c(C#N)c(C)[nH]n2c(=O)c1Cc1ccccc1	.	.	.	.	.	.
